# Source: PubChem BioAssay
# This is a sample that favours compounds with a hit; in the whole collection about 3.5% have one here.
# TEAD-YAP block: TEAD-YAP interaction inhibition; actives 1.4% (n = 640,000); inhibition, % at 9.12 µM; AID 1259422; HEK-TIYL cells, TEAD-Gal4/YAP UAS-luciferase luminescence; in the data active = inhibition above about 32%;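 note: 0% = median of test compound wells and 100% = reference inhibitor wells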
# MITF primary: human MITF inhibition, primary screen; AlphaScreen MITF homodimerization, bead proximity signal; inhibition, % at 2.6 µM; actives 0.91% (n = 650,000); AID 1259374; in the data active = inhibition above about 50%;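 note: 0% = vehicle wells with protein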
# FBW7 activator: activators of human E3 ligase FBW7 | normalized activity (activation), % at 26.1 µM | actives 0.13% (n = 650,000) | AID 1259310 | AlphaScreen FBW7–phospho-cyclin E peptide binding, activator screen; in the data active = normalized activity above about 1.9%;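 note: purified mutant Fbw7 with reduced substrate affinity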
# Target sequence (Q969H0 whole entry, looked up): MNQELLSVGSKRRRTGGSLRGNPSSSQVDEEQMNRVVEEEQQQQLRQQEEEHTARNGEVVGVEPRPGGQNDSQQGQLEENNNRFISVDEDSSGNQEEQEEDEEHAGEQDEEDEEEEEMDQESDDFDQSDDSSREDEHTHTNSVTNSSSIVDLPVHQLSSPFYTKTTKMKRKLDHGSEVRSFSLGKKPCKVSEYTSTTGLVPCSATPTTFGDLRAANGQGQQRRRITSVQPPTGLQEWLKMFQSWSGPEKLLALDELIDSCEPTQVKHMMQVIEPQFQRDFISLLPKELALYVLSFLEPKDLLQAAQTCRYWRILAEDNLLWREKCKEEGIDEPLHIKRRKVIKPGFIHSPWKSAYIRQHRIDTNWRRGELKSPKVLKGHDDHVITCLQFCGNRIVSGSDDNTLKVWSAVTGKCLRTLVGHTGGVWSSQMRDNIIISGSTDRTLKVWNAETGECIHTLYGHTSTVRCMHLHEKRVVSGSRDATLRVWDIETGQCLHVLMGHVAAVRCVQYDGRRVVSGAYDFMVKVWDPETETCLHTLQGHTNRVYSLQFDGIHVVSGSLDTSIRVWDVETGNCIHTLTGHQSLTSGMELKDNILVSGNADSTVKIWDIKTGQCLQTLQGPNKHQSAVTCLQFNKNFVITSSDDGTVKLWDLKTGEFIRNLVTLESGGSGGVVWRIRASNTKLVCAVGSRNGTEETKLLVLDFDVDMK
# GPR151 ag: activators of human GPR151; PathHunter beta-arrestin GPR151 cells, luminescence; activation, % at 11.2 µM; actives 1% (n = 650,000); AID 1508602; in the data active = activation above about 4.9%;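 note: 0% = median of compound wells and 100% = cells with positive control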
# Active calls of the source: *; · = no result given.
SMILES,TEAD-YAP block,MITF primary,FBW7 activator,GPR151 ag
COCc1c(C(=O)N/N=C\c2ccc(O)cc2O)nnn1-c1nonc1N,19,34,0,2
O=C(NCc1ccc2c(c1)OCO2)c1cnn2c(C(F)(F)F)cc(-c3ccccc3)nc12,1,3,0,0
O=C(CN(C(=O)c1ccc(Cl)cc1Cl)N1C(=O)CCCC1=O)c1ccc(F)cc1,14,12,0,1
COc1ccc(C(=O)Nn2c(SCc3cccc(F)c3)nc3ccccc3c2=O)cc1,77*,-6,0,0
CCOC(=O)c1cnc2c(OC)cccc2c1Nc1ccc(OC)cc1OC,53*,-12,0,1
O=C(CSc1nnc(-c2cccc([N+](=O)[O-])c2)n1-c1ccccc1)Nc1nccs1,44*,-8,0,0
FC(F)(F)c1cccc(CNc2ccnc(Nc3ccc(N4CCOCC4)cc3)n2)c1,64*,25,0,-2
COc1ccc(CN2CCCCC2)c(OC)c1OC,-4,21,0,-2
CCN(CC)c1ccc(/C=C2/C(=O)N(c3ccccc3)N=C2C)cc1,11,68*,-2,-1
COC(CNC(=O)C(=O)NCC1OCCN1S(=O)(=O)c1cccs1)OC (stereo not given),-7,7,1,-2
COc1cc(/C=C2\SC(NC(C)=O)=NC2=O)cc(Br)c1OCC(=O)O,3,22,0,-2
CN(Cc1ccccc1)C(=O)C(Cc1ccccc1)NS(=O)(=O)c1cccs1 (stereo not given),36*,4,0,1
COc1ccccc1Cn1c(=S)[nH]c2cc(C(=O)N3CCCCC3)ccc2c1=O,10,16,1,-1
O=C(Nc1ccc(-c2ccc(NC(=O)c3ccc(Cl)cc3)cc2)cc1)c1ccc(Cl)cc1,-12,-6,39*,2
Fc1cc(-c2ccnc(Nc3ccc(-n4cnc(N5CCOCC5)n4)cc3)n2)cc(N2CCOCC2)c1,57*,-14,0,-1
Cc1ccc(-n2c3c(cc(C(=O)N4CCCC4)c2=O)C(=O)CC(C)(C)C3)cc1,9,11,0,2
NC(=O)c1ccc(-c2nc(NCc3cccnc3)c3ncn(-c4ccccc4)c3n2)cc1,55*,2,0,0
CCCC(=O)NC(c1ccc(OC)cc1)c1c(O)ccc2ccccc12 (stereo not given),44*,-15,0,0
CC1CCN(C2=NC(=O)/C(=C/c3ccccc3F)S2)CC1,54*,23,0,-1
CC(C)(C)c1ccc(-c2ccc(OCCN3CCCC3=O)nc2)cc1,52*,7,0,1
CCOc1ccc(-c2noc(CCC(=O)NC)n2)cc1OC,-15,-1,0,0
Cc1nc(C)n(-c2ccc(Nc3ncc4ccc(-c5cn[nH]c5)cc4n3)cc2)n1,73*,11,0,-1
CC(=O)NC(=O)c1cc2ccccc2oc1=Nc1ccc(C#N)cc1,-3,-2,0,1
CCOC(=O)N1CCN(c2c(N3CC(C)CC(C)C3)c(=O)c2=O)CC1 (stereo not given),2,-14,0,-2
CCSC1=C(C#N)C(c2ccccc2Cl)C(C(=O)Nc2ccccc2C)=C(C)N1 (stereo not given),-4,5,0,0
SMILES,TEAD-YAP block,MITF primary,FBW7 activator,GPR151 ag
Cc1ccc(C2CC(=O)n3c(nc4ccccc43)N2)cc1 (stereo not given),-7,12,0,1
O=C1N=C(N2CCOCC2)S/C1=C\c1ccc(O)cc1,39*,11,0,4
COc1cc(OC)c(CN2CCC(N3CCCCC3)CC2)cc1Br,1,12,0,0
Cn1nc(CC(=O)Nc2cccc(F)c2)c2ccccc2c1=O,34*,18,0,-2
Cc1ccccc1OCC(=O)Nc1ccc(-c2nc3ccccc3s2)cc1,-3,-6,0,1
c1ccc(Nc2nc(Nc3cccnc3)nc3nc[nH]c23)cc1,58*,-4,0,1
O=C(O)/C=C\C(=O)Nc1ccc(S(=O)(=O)N2CCOCC2)cc1,4,-5,0,-1
CCOC(=O)C1=C(C)NC(SC)=C(C#N)C1c1ccccc1 (stereo not given),47*,5,0,-1
CCOc1ccc(C(=O)Nc2ccc(F)c([N+](=O)[O-])c2)cc1Br,20,6,0,2
O=Cc1c(O)n(-c2ccc(Cl)cc2)c(=O)[nH]c1=O,12,14,2.5*,0
Oc1ccc(Nc2nccn3c(-c4cccc(F)c4)cnc23)cc1,65*,-2,0,-1
COc1ccc(Cn2c(CCC(=O)Nc3ccc(F)cc3F)nc3cccnc32)cc1,-4,18,0,0
COc1cccc(C2=NN3C(C2)c2cccc(OC)c2OC3c2cc(OC)c(OC)c(OC)c2)c1 (stereo not given),32*,3,0,-1
C=CCn1c(=O)c2ccc(C(=O)NCc3ccccc3)cc2n(CC(N)=O)c1=O,12,2,0,1
COc1ccccc1NC(=O)C1=C(C)NC(SCC(=O)c2ccc(F)cc2)=C(C#N)C1c1ccco1 (stereo not given),-16,3,1,-1
C/C(=N\NC(=O)c1ccccn1)c1cccs1,65*,12,0,-6
CCOc1ccc(Nc2nc(N3CCN(C)CC3)c3ccccc3n2)cc1,-2,19,0,0
CC(=O)Nc1ccc(OCCC[n+]2ccccc2)cc1,4,9,1.9*,-1
CC(=O)Nc1ccc(CSc2ccccc2)cc1C,-54,4,0,-1
CCOc1cccc(/C=N/NC(=O)c2cccs2)c1O,50*,39,0,-2
CN(C)C(=O)Cn1c(SCC(=O)N2CCCc3ccccc32)nc2ccccc21,35*,-6,0,0
COc1cccc(C2/C(=C(/O)c3ccc(Cl)cc3)C(=O)C(=O)N2CCC(=O)O)c1 (stereo not given),4,-11,0,0
O=C(NCCCN1CCCC1=O)c1cc2c(s1)-c1ccccc1OC2,-23,0,0,0
Cc1nc2c(c(C)nn2C(C)(C)C)c(C)c1CCC(=O)O,1,6,0,0
O=C1c2ccccc2C(=O)c2c(O)c(O)cc(O)c21,-1,30,0,0
SMILES,TEAD-YAP block,MITF primary,FBW7 activator,GPR151 ag
CC1(C)CC2CC(C)(CN2c2ccc(C(=O)O)cc2[N+](=O)[O-])C1 (stereo not given),35*,6,0,-1
O=C(/C=C/Nc1ccc(I)cc1)c1cccs1,41*,23,0,0
CCC(C)(C)NC(=O)C(c1ccc(C)o1)N(C(=O)c1csnn1)C1CC1 (stereo not given),7,1,0,0
COc1cc(C(=O)N/N=C/c2cc(Br)cc(Cl)c2O)cc(OC)c1OC,58*,27,-1,1
COc1cc(Nc2nc(C)cc(Nc3ccc(NC(C)=O)cc3)n2)cc(OC)c1OC,-1,15,0,1
CCOc1ccccc1NC(=O)c1cc(S(=O)(=O)NCc2ccc(F)cc2)ccc1F,2,-2,0,-2
CCOc1ccc(/C=C2/NC(=O)N(CC(=O)Nc3cccc(C)c3)C2=O)c(OCC)c1,5,1,2.8*,0
